The values that follow come from PubChem BioAssay.

SMILES strings stand for the structures. Several values for one entry are separate records, joined by “and”; a condition that tells them apart may be missing. Identical values can stand only once. Records with an inconclusive call do not appear. Activity calls are given as the source filed them.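 How the source made its calls, unless noted: active means compounds killing one labelled cell type while sparing the other, by normalised counts and ratio limits, not self-fluorescent; inactive means the rest.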

The nature of assay [1]: polyglutamine-triggered caspase-3 activation inhibitors, cell-based (AID 1583). The note with it: polyglutamine-induced caspase-3 activation, cell assay; stronger effect = higher value;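 tested at 10 µM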.
A short description of assay [2]: suppressors of polyQ aggregation in yeast, 75Q-TubU reporter (AID 1593). The note with it: Yeast 75Q polyglutamine aggregation reporter.
A short description of assay [3]: inhibitors of mitochondrial cytochrome c release, biochemical, purified mitochondria (AID 1603).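 Further: mouse liver mitochondria challenged with calcium chloride; signal normalized to the plate average as 100%.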 The note with it: stronger effect = lower value.
A short description of assay [4]: differential killing of epithelial or mesenchymal cells, primary screen, imaging, PC-3E GFP, TEM4-18 mCherry, co-culture (AID 1345086).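 On all read-outs here: cells exposed to compound for 72 h before imaging.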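 On red/green cell ratio (normalised): normalised mesenchymal count divided by normalised epithelial count so high means epithelial killing.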 The note with it: imaging cell counts, at 1 µM; for red/green cell ratio (normalised): actives lie on both sides, counts scaled to control wells, 1 = unselective.
Assay [5] in a line: liver-stage malaria parasite growth inhibition, primary screen, cell-based, HepG2, luciferase luminescence, HepG2 viability (AID 624349; in the data active means parasite load remaining mostly below about 12%, no sharp cut-off; inactive means mostly above about 10%;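 further: 100% = mean of DMSO negative control wells on the same plate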). The settings on record: P. berghei liver stage in HepG2, luciferase luminescence, concentration not given here; parasite load remaining: stronger effect = lower value; viability: measured here: HepG2 viability without parasites.
The test system of assay [6] is Aerobactin synthetase IucA (Klebsiella pneumoniae). The assay is described as follows: IucA aerobactin synthetase inhibitors, biochemical, Tocris library, absorbance (AID 1345561; call rule not given here;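 further: 100% = enzyme without compound and 0% = no enzyme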). The note with it: purified IucA enzyme assay, absorbance (OD) read-out; stronger effect = lower value;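 tested at 8 µM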.
Assay [7] in a line: growth inhibition of DIPG glioma cells, dose response, cell-based, SU-DIPG-XVII, MIPE5.0, CellTiter-Glo, qHTS (AID 1347060; cut-off not given, nearly all actives have AC50 up to about 26 µM;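 further: cells exposed to compound for 48 hours before viability readout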). The note with it: SU-DIPG-XVII viability, CellTiter-Glo ATP luminescence.
The nature of assay [8]: growth inhibition of DIPG glioma cells, dose response, cell-based, SU-DIPG-XIII, MIPE4.0, CellTiter-Glo, qHTS (AID 1347061; cut-off not given, nearly all actives have AC50 up to about 37 µM;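 further: cells exposed to compound for 48 hours before readout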). The note with it: SU-DIPG-XIII viability, CellTiter-Glo ATP luminescence.
A short description of assay [9]: growth inhibition of DIPG glioma cells, dose response, cell-based, JHH-DIPG-1, MIPE4.0, CellTiter-Glo, qHTS (AID 1347062; cut-off not given, nearly all actives have AC50 up to about 27 µM;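 further: cells exposed to compound for two days before readout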). The settings on record: JHH-DIPG-1 viability, CellTiter-Glo ATP luminescence. (In general: In ATP-based viability assays light output follows the ATP content of the culture.)
A short description of assay [10]: growth inhibition of DIPG glioma cells, dose response, cell-based, SU-DIPG-IV, MIPE4.0, CellTiter-Glo, qHTS (AID 1347063; cut-off not given, nearly all actives have AC50 up to about 30 µM;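 further: compound exposure lasted 48 hours before the viability readout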). The settings on record: SU-DIPG-IV viability, CellTiter-Glo ATP luminescence.
The nature of assay [11]: growth inhibition of DIPG glioma cells, dose response, cell-based, SU-DIPG-XIII, MIPE5.0, CellTiter-Glo, qHTS (AID 1347064; cut-off not given, nearly all actives have AC50 up to about 23 µM;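 further: cells exposed to compound for 48 hours before the viability read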). The note with it: SU-DIPG-XIII viability, CellTiter-Glo ATP luminescence.
A short description of assay [12]: viability loss in pontine glioma line – cell-based, SU-DIPG-XXV, MIPE5.0, CellTiter-Glo, qHTS, dose response (AID 1347065; cut-off not given, nearly all actives have AC50 up to about 26 µM;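 further: cells exposed to compound for 48 hours before ATP readout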). The settings on record: CellTiter-Glo ATP luminescence.
Assay [13] is described as follows: SU-DIPG-VI glioma cell viability, MIPE4.0 library, CellTiter-Glo luminescence, qHTS (AID 1347066; cut-off not given, nearly all actives have AC50 up to about 30 µM;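 further: cells exposed to compound for 48 hours before readout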). The settings on record: CellTiter-Glo ATP luminescence.
Assay [14] in a line: JHH-DIPG-1 glioma cell viability, MIPE5.0 library, CellTiter-Glo luminescence, qHTS (AID 1347067; cut-off not given, nearly all actives have AC50 up to about 26 µM;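 further: cells exposed to compound for 48 hours before readout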). The note with it: JHH-DIPG-1 glioma viability, CellTiter-Glo ATP luminescence.
A short description of assay [15]: SU-DIPG-XXV glioma cell viability, MIPE5.0 library, qHTS (AID 1347068; cut-off not given, nearly all actives have IC50 up to about 30 µM;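 further: cells exposed to compound for 48 hours before viability readout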). A general note: Quantitative high-throughput screening tests each substance at several concentrations.
Assay [16] can be described thus: sensitizers of A549 cells to miR-34 induction, primary screen, imaging, A549 dox-inducible miR-34, nuclei and caspase counts (AID 1347080;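 active means compounds whose cell count with miR-34 switched on is under 0.7 times the count with it off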). The note with it: A549 miR-34 inducible, Hoechst nuclei count, 48 h.
Assay [17] can be described thus: viability rescue of complex I mutant cybrids, primary screen, cell-based, galactose medium, ATP luminescence (AID 1645843;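 active means z-score of at least 1.8 in each of two replicates, scored against plate mean and spread of sample wells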;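 further: positive z means more ATP and so rescue of galactose-driven cybrid death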). The settings on record: complex I mutant cybrid cells, 72 h, stronger effect = higher value.
The mark [18] stands for this setting: measured here: epithelial PC-3E GFP cell survival.
The mark [19] stands for this setting: measured here: mesenchymal TEM4-18 mCherry cell survival.

A word on the inhibition: it is the change of the read-out against control, counted positive when it falls. Take `CC1=C2C(=CO[C@H](C)[C@H]2C)C(=O)C(C(=O)O)=C1O`: the inhibition in assay [1] was determined as 1.38%. Besides, the score in [2] was found to be 0.74. Further, the cytochrome c release ratio in assay [3] stood at 0.99. In addition, in assay [4], the red/green cell ratio (normalised) is 1.08 (inactive) and 1.06 (inactive) and 0.92 (inactive). Moreover, the normalised cell number in [4] (setting [18]) was 0.92 and 0.97 and 1.03; in assay [4] (setting [19]), 0.99 and 1.03 and 0.95.

As a reminder, the viability is a per cent measure of how many cells are alive, often set against a control. Regarding `CCCC(=O)Nc1ncnc2c1ncn2C1O[C@@H]2COP(=O)(O)O[C@H]2[C@H]1OC(=O)CCC` (stereo partly specified), in assay [1], the inhibition was -71.1%. This compound gave a score in assay [2] of 1.26. The cytochrome c release ratio in assay [3] is 0.87. Further, in [5], the parasite load remaining is 129% (inactive). The viability in assay [5] stood at 95%. In assay [4], the red/green cell ratio (normalised) is 0.94 (inactive). Moreover, the normalised cell number in assay [4] (setting [18]) amounted to 0.93; in assay [4] (setting [19]), 0.88.

For `CC(=O)[C@@]1(O)CCC2C3C=C(Cl)C4=CC(=O)[C@@H]5CC5[C@]4(C)C3CC[C@@]21C` (stereo partly specified), the inhibition in assay [1] came to 39.2%. The compound further gave a score in assay [2] of 0.81. In addition, the cytochrome c release ratio in assay [3] is 1.45. In assay [5], the parasite load remaining is 143% (inactive). Further, the viability in assay [5] stood at 89.2%. Further, the red/green cell ratio (normalised) in assay [4] is 0.82 (inactive). The normalised cell number in [4] (setting [18]) was 1.07; in [4] (setting [19]), 0.88.

As to `CC(=O)N1CCCC1C(=O)O` (stereo unspecified), in assay [5], the parasite load remaining was 194% (inactive) and the viability came to 68.3%. In assay [4], the red/green cell ratio (normalised) was 0.79 (inactive). Moreover, in assay [4] (setting [18]), the normalised cell number was determined as 1.3. Besides, the normalised cell number in assay [4] (setting [19]) turned out to be 1.03.

Consider `COc1ccc(-c2cc(=O)c3c(O)cc(O[C@@H]4O[C@H](CO[C@H]5O[C@H](C)[C@@H](O)[C@H](O)[C@@H]5O)[C@@H](O)[C@H](O)[C@H]4O)cc3o2)cc1O`, for which the inhibition in [1] was determined as 25.9%. Also, in [2], the score is 2.29. In addition, the cytochrome c release ratio in assay [3] is 0.94. In addition, in assay [5], the parasite load remaining is 42.5% (inactive) and the viability worked out at 98.3%. Moreover, the red/green cell ratio (normalised) in assay [4] was 0.86 (inactive). This compound came in with a normalised cell number in assay [4] (setting [18]) of 1.13. For the same compound, the normalised cell number in [4] (setting [19]) is 0.98.

In the case of `CC[C@H](C)C(=O)O[C@H]1CCC=C2C=C[C@H](C)C(CCC3C[C@@H](O)CC(=O)O3)[C@H]21` (stereo partly specified), the inhibition in assay [1] was -3.44%. The score in assay [2] came to 0.88. For the same compound, the cytochrome c release ratio in assay [3] turned out to be 1.24. The red/green cell ratio (normalised) in assay [4] is 0.93 (inactive). Further, the normalised cell number amounted to 0.95 in assay [4] (setting [18]) and 0.89 in assay [4] (setting [19]).

For the compound `Nc1ccn(C2O[C@H](CO)[C@@H](O)[C@H]2O)c(=O)n1` (stereo partly specified), the inhibition in [1] amounted to 22%. Further, in [2], the score worked out at 1.09. Also, the cytochrome c release ratio in assay [3] came to 1.18. Also, in assay [4], the red/green cell ratio (normalised) is 1.13 (inactive). The values for the normalised cell number in [4] (setting [18]) and in [4] (setting [19]) were 1.06 and 1.19, respectively.

Turning to `C1CCN2C[C@H]3C[C@H](CN4CCCC[C@@H]34)[C@H]2C1`, the inhibition in [1] was -43.7%. Also, the score in assay [2] came to 1.18. In addition, the cytochrome c release ratio in assay [3] turned out to be 1.05. Also, the red/green cell ratio (normalised) in assay [4] was 1.01 (inactive). Further, the normalised cell number in assay [4] (setting [18]) was 1.18; in [4] (setting [19]), 1.19.

For the compound `COC(=O)C(N)CS` (stereo unspecified), the inhibition in [1] was -5.77%. This compound also returned a score in [2] of 1.37. In addition, in assay [3], the cytochrome c release ratio is 1.33. Moreover, in assay [5], the parasite load remaining is 102% (inactive) and the viability came out at 69.9%. The red/green cell ratio (normalised) in assay [4] is 0.97 (inactive). This compound also yielded a normalised cell number in assay [4] (setting [18]) of 1.14. The compound further came in with a normalised cell number in assay [4] (setting [19]) of 1.11.

By remaining activity is commonly meant the signal under treatment as a percentage of the control signal. One may read the AC50 as the concentration at which the activity in the assay is half-maximal. For orientation: IC50 means the concentration that inhibits the measured activity by half. For `CC(C)[C@H](CO)Nc1nc(Nc2cccc(Cl)c2)c2ncn(C(C)C)c2n1`, the remaining activity in assay [6] was 115% (inactive). The concentration at half-maximal activity (AC50) in assay [7] was 14.8 µM (active); in assay [8], 20.9 µM (active); in assay [9], 16.6 µM (active); in assay [10], 14.8 µM (active); in assay [11] it was 14.8 µM (active); in [12], 7.42 µM (active). Moreover, the figures for the AC50 in assay [13] and in [14] were 20.9 µM (active) and 14.8 µM (active), respectively. Further, in assay [15], the IC50 is 16.6 µM (active). For the same compound, the fold change was 1.01 (inactive) in assay [16] (stronger effect = lower value, cell number ratio, induced over uninduced) and 0.968 in assay [16] (measured here: relative caspase fold change +Dox/-Dox). Moreover, the cell count in assay [16] (measured here: total cells with miR-34 induction, stronger effect = lower value) came out at 1040; in assay [16] (measured here: total cells without miR-34 induction), 1030. The z-score in assay [17] is -0.745 (inactive).
